Inconclusive results are not listed. Entries that show only a call come without a potency. The source made the active and inactive calls. Calls come from the whole dose curve; as a rule, active = well fitted inhibition curve with a large enough effect; inconclusive = small, poorly fitted or top-dose-only effect; inactive = flat fitted curve, though single readings scatter.
Experiment: qHTS for Inhibitors of Plasmodium falciparum (HB3) proliferation (AID 504318); note: nearly all actives have a fitted effect of over 60% in size
Settings: P. falciparum HB3 in erythrocytes, SYBR Green DNA, 72 h; series mostly up to 7.21 µM
Source text: Plasmodium falciparum is a virulent malarial parasite that kills 1-2 million people worldwide each year. Malaria not only inflicts tremendous suffering and morbidity on the human population, but has dramatically influenced the course of civilization with profound sociological and economic implications (Shah, S. 2010). Transmitted by mosquitoes, the sporozoite form of the parasite enters the blood stream to infect hepatocytes, where they become merozoites that infect red blood cells (erythrocytes). Within erythrocytes, merozoites begin a […] cycle of growth and division, after which the parasite is released to infect new red blood cells. Gametocytes, which form within erythrocytes as well, circulate in the bloodstream and are ingested by the mosquito, thereby completing the life cycle (see CDC website). To profile malarial lines for differential chemical responses and to identify inhibitors of malarial growth, an assay that measures P. falciparum growth and replication within erythrocytes was employed. This assay uses a DNA binding fluorescent dye (SYBR Green) to detect parasite DNA following cell lysis. Because mature erythrocytes lack DNA, only Plasmodium-derived DNA is detected. The P. falciparum line cp250, derived from a malarial isolate from Cambodia, (Mu, J., et al. 2010) was added to the panel of lines, Dd2, HB3, 7G8 and GB4 in this study. Laboratory of Assay Development and Screening Technology [ADST] and NIH Chemical Genomics Center [NCGC] Boston University, Chemistry Department, Center for Chemical Methodology and Library Development [CMLD-BU] NIH National Institute of Allergy and Infectious Diseases [NIAID]
ADST Assay Protocol Summary: The 1536-well SYBR Green viability assay was based on the method of Bennett et al (2004) and described previously in 1536-well format (Yuan J., et al. 2009). For screening 3 ul culture medium was dispensed into 1536 well black clear bottom plates (Aurora Biotechnologies) using a Multidrop Combi (Thermo Fisher Scientific Inc.), 23 nL compounds in DMSO were added by a pin transfer (Cleveland, P.H. and Koutz, P.J, 2005) using a pin tool-based delivery system (Kalypsys), and 5 ul of erythrocytes infected with P. falciparum one of five lines (cp250, Dd2, HB3, 7G8 or GB4, 0.3% parasitemia, 2.5% hematocrit final concentration) were added. The plates were incubated at 37C in a humidified incubator in 5% CO2 for 72 h, and 2 ul lysis buffer (20 mM Tris HCl, 10 mM EDTA, 0.16% saponin, 1.6% triton X, 10X SYBR Green I (supplied as 10,000X final concentration by Invitrogen) was added to each well. The plates were mixed for 25 sec with gentle shaking and incubated overnight at room temperature in the dark. The following morning, fluorescence intensity at 485(14) nm excitation and 535(25) nm emission wavelengths was measured on an EnVision (Perkin Elmer) plate reader. Plate reads were normalized relative to the control inhibitor (0.29 uM artemisinin) and vehicle (DMSO) wells present on each plate and then corrected by an algorithm using vehicle-only control plates at the beginning and end of the compound plate stack. References Shah, S. (2010). The Fever: how malaria has ruled humankind for 500,000 years. New York, Sarah Crichton Books. CDC web site, http://www.cdc.gov/malaria/about/biology/index.html Mu, J., Myers, R.A., Jiang, H., Liu, S., Ricklefs, S., Waisberg, M., Chotivanich, K., Wilairatana, P., Krudsood, S., White, N.J., et Plasmodium falciparum genome-wide scans for positive selection, recombination hot spots and resistance to antimalarial drugs Nature Genetics 2010, 42, pp 268-271 Bennett TN, Paguio, M., Gligorijevic, B., Seudieu, C., Kosar, A. D., Davidson, E., and Roepe, P. D. Novel, rapid, and inexpensive cell-based quantification of antimalarial drug efficacy Antimicrobial Agents Chemother. 2004, 48(5): pp 1807-10 Yuan J, Johnson RL, Huang RL, Wichterman J, Jiang HY, Hayton K, Fidock DA, Wellems TE, Inglese J, Austin CP, Su XZ. […]
Potency is the fitted concentration of half-maximal effect.

SMILES | Potency
CCCCC1=CC2=C(c3ccco3)C(=O)C(C)(OC(=O)c3ccc(OC)cc3)C(=O)C2=CN1CCc1c[nH]c2ccccc12 (stereo not given) | inactive
CC#CCN1c2ccccc2[C@]23C[C@@H](C(=O)OC)N(C(=O)c4cccs4)C2=NC(C(=O)OC)=C(C(=O)OC)[C@H]13 | inactive
COc1cc2c(cc1OC)[C@@H]1O[C@](CCCCN3C(=O)c4ccccc4C3=O)(C2)Oc2cc(C)n(-c3ccccc3)c(=O)c21 | 1.2 µM (active)
CCCCC1=CC2=CC(=O)C(C)(OC(=O)CC)C(=O)C2=CN1CCc1ccccn1 (stereo not given) | inactive
CCN(CC)CCCN1C=C2C(=O)C(C)(OC(=O)CCC(=O)OC)C(=O)C(Br)=C2C=C1c1ccc(OC)cc1 (stereo not given) | inactive
COc1ccc([C@]23Cc4cc(OC)c(OC)cc4[C@H](O2)c2c(c4ccccc4oc2=O)O3)cc1 | inactive
COC(=O)[C@H]1[C@@H](C)N(Cc2ccccc2)C(=O)N[C@H]1c1ccccc1 | inactive
CCCCC1=CC2=CC(=O)C(C)(OC(=O)CC)C(=O)C2=CN1Cc1ccccc1 (stereo not given) | inactive
CCOC(=O)CN1C(=O)N[C@@H](c2cccc(C(F)(F)F)c2)C(C(=O)OC)=C1C | inactive
CCOC(=O)OC[C@H]1O[C@H](c2ccccc2)C=C[C@H]1OC(=O)OCC | inactive
COC(=O)C1=C(C)N(Cc2ccco2)C(=O)N[C@@H]1c1ccco1 | inactive
COC(=O)C1=C(C(=O)OC)[C@@H]2N(Cc3ccccc3)c3ccccc3[C@@]23C[C@@H](C(=O)OC)N(S(=O)(=O)c2ccc(C#N)cc2)C3=N1 | 1.69 µM (active)
COC(=O)CCC(=O)OC1(C)C(=O)C=C2C=C(C3CC3)N(CC3CC3)C=C2C1=O (stereo not given) | inactive
CCCCC1=CC2=CC(=O)C(C)(OC(=O)CC)C(=O)C2=CN1CCOC (stereo not given) | inactive
COCCN1C=C2C(=O)C(C)(OC(=O)CCc3ccccc3)C(=O)C=C2C=C1c1ccc(C#N)cc1 (stereo not given) | inactive
COC(=O)C(C(=O)OC)C1c2ccccc2C=C(C)N1C(=O)OC (stereo not given) | inactive
CCOC(=O)CN1C(=O)N[C@@H](c2cccc(C(F)(F)F)c2)[C@H](C(=O)OC)[C@H]1C | inactive
CC#CCN1c2ccccc2[C@]23C[C@@H](C(=O)OC)N(C(=O)CC(C)C)C2=NC(C(=O)OC)=C(C(=O)OC)[C@H]13 | inactive
COC(=O)[C@]1(C)C=C[C@@H](C)[C@H](c2ccccc2Br)N1C(=O)C(F)(F)F | inactive
CCN1C(=O)N[C@H](c2ccc(Br)cc2)C(C(=O)OC)=C1C | inactive

SMILES | Potency
COc1cccc([C@@H]2Oc3ccc(Br)cc3C(=O)[C@@H]2OC(=O)Nc2cc(OC)c(OC)c(OC)c2)c1 | inactive
COC/C=C/C1=CC2=CC(=O)C(C)(OC(=O)c3cnc4ccccc4n3)C(=O)C2=CN1Cc1ccco1 (stereo not given) | inactive
O=C(C=Cc1ccc2c(c1)OCO2)c1ccccc1 | inactive
CCCCC1=CC2=CC(=O)C(C)(OC(=O)CC)C(=O)C2=CN1CCc1c[nH]c2ccccc12 (stereo not given) | inactive
CC#CCN1c2ccccc2[C@]23C[C@@H](C(=O)OC)N(C(=O)c4ccco4)C2=NC(C(=O)OC)=C(C(=O)OC)[C@H]13 | inactive
C=CCNC(=O)N1CCc2nc(COc3ccccc3)c3c(c2C1)CO[C@@H](C)C3 | inactive
Cc1ccc(S(=O)(=O)N2CCc3nc(-c4ccccc4)c4c(c3C2)CO[C@@H](C)C4)cc1 | inactive
CCCNC(=O)N1C2=NC(C(=O)OC)=C(C(=O)OC)[C@@H]3Nc4ccccc4[C@]23C[C@H]1C(=O)OC | inactive
O=C1C=CC2(OCCCO2)C(Br)=C1CO | inactive
CC[C@@H](C)CN1C(=O)N[C@@H](c2ccccc2)C(C(C)=O)=C1C | inactive
COC(=O)C1=C(C(=O)OC)[C@@H]2N(C)c3ccccc3[C@@]23C[C@@H](CO)N(C(=O)c2cc(C)oc2C)C3=N1 | inactive
CC1(OC(=O)CCc2ccccc2)C(=O)C=C2C=C(c3ccc(C#N)cc3)N(c3ccccc3)C=C2C1=O (stereo not given) | inactive
CCCCS(=O)(=O)N1CCc2nc(COc3ccccc3)c3c(c2C1)CO[C@@H](C)C3 | inactive
C=CCN1c2ccccc2[C@]23C[C@@H](C(=O)OC)N(C(=O)COCc4ccccc4)C2=NC(C(=O)OC)=C(C(=O)OC)[C@H]13 | inactive
COC(=O)CCCC1=CC2=CC(=O)C(C)(OC(=O)c3cccs3)C(=O)C2=CN1Cc1ccccc1 (stereo not given) | inactive
COC(=O)CCC(=O)OC1(C)C(=O)C=C2C=C(C3CC3)N(C3CC3)C=C2C1=O (stereo not given) | inactive
CCOC(=O)[C@@]1([C@@H](NC(=O)OC)c2cccc(F)c2)CCCC1=O | inactive
CCOC(=O)CN1C(=O)N(CC)C(C)=C(C(=O)OC)[C@@H]1c1ccccc1 | inactive
C=CCN1C=C2C(=O)C(C)(OC(=O)CCC(=O)OC)C(=O)C(Br)=C2C=C1c1ccc(OC)cc1 (stereo not given) | inactive
COC(=O)N1C2CC(=O)O[C@@H]3c4cc5c(cc4[C@]1(C)[C@@]3(Br)c1ccccc12)OCO5 | 1.9 µM (active)

Reference: PubChem BioAssay (NCATS)
